In PubChem BioAssay (Tox21):
Results filed as inconclusive are left out. Calls of active or inactive are those of the source. Unless noted, calls follow the shape of the dose curve; as a rule, active = well fitted curve in the direction sought with a large enough effect in the repeat runs; inconclusive = weak or mixed curves; inactive = no such curve, though single readings can be large; an effect the other way counts as inactive or inconclusive.

Tests used:
[1] = qHTS assay for small molecules that induce genotoxicity in human embryonic kidney cells expressing luciferase-tagged ATAD5 (AID 651632); also: nearly all actives have a fitted effect of over 15% in size; also: potency is read from the fitted curve at half-maximal effect
Outline: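 Luminescence read-out: after 16 hr compound exposure at 37C, ATAD5-luciferase HEK293T cells received Amplite, 30 min RT, then CCD imaging. A rise in signal marks genotoxic stress.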

[2] = qHTS assay for small molecule agonists of the p53 signaling pathway - cell viability (AID 651633; calls by dose curve;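 also: p53RE-bla HCT reporter cells with a stable beta-lactamase p53 reporter; series mostly up to about 83 µM; nearly all actives have a fitted effect of over 30% in size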)
Outline: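 p53RE-bla cells were treated with compound for 16 hours at 37 C. Cytotoxicity was then measured as CellTiter-Glo luminescence after 30 min at room temperature.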

[3] = qHTS assay for small molecules that induce genotoxicity in human embryonic kidney cells expressing luciferase-tagged ATAD5 - cell viability (AID 651634; calls by dose curve; also: nearly all actives have a fitted effect of over 25% in size)
Outline: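 HEK293T ATAD5-luc cells, 2,000/well; compound 15.5 hr, 37C/5% CO2; CellTiter-Fluor 30 min, 37C; fluorescence read.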

[4] = qHTS assay for small molecule disruptors of the mitochondrial membrane potential - cell viability (AID 720634; calls by dose curve;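 also: human HepG2 liver cancer cells; series mostly up to about 83 µM; nearly all actives have a fitted effect of over 20% in size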)
Outline: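 Luminescence from CellTiter-Glo (ATP content) gave viability in HepG2 cells, read in the same wells as the MMP dye assay after 1 hr compound exposure at 37 C.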

[5] = qHTS assay to test for compound auto fluorescence at 590 nm (red) in HepG2 cells (AID 720674)
Outline: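 HepG2 cells, 2,000 per well in MEM with 10% FBS, attached overnight at 37 C, then got 23 nL compound or DMSO. After 1 hr at 37 C, 5% CO2, red fluorescence was read at 540/590 nm against Rose Bengal sodium as reference.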

[6] = qHTS assay to test for compound auto fluorescence at 535 nm (green) in HepG2 cells (AID 720675)
[7] = qHTS assay to test for compound auto fluorescence at 460 nm (blue) in HEK293 cells (AID 720678)
Outline: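 HEK293 cells (2,000 per well, medium with 10% dialyzed FBS) attached for 4-5 hr at 37C, then received compound and stood overnight at 37C, 5% CO2. Blue fluorescence was read at Ex/Em 405/460 nm and expressed relative to triamterene.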

[8] = qHTS assay to test for compound auto fluorescence at 590 nm (red) in HEK293 cells (AID 720679)
Outline: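 HEK293 cells (2,000/well, medium with 10% dialyzed FBS) attached for 4-5 hr at 37C, received 23 nL compound and were incubated overnight at 37C, 5% CO2. Red fluorescence was then read at 540/590nm Ex/Em, referenced to Rose Bengal sodium.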

[9] = qHTS assay for small molecule disruptors of the mitochondrial membrane potential (AID 720635); also: potency is read from the fitted curve at half-maximal effect
Outline: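 HepG2 cells exposed to compound 1 hr at 37C, then Mito-MPS dye 30 min. Ratio read of aggregate (540/590 nm) versus monomer (490/535 nm) fluorescence.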

[10] = qHTS assay for small molecule agonists of the p53 signaling pathway (AID 651631; calls by dose curve; also: nearly all actives have a fitted effect of over 15% in size)
Outline: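 p53RE-bla HCT-116 cells; compounds 16 h, 37 °C; LiveBLAzer B/G FRET substrate 2 h RT; fluorescence intensity read-out, qHTS format.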
% is scaled to controls: 0 for no effect and ±100 for the full control effect.

CC(O)CN (centres undefined)
inactive: Potency [1] | Potency [2] | Potency [3] | Potency [4] | outcome [5] | outcome [6] | Potency [7] | outcome [8]

C=Cc1ccc(C=C)cc1
inactive: Potency [1] | Potency [2] | Potency [3] | Potency [4] | Potency [9] | outcome [5] | outcome [6] | Potency [7] | outcome [8]

CCCCC(CC)COCCC#N (centres undefined)
inactive: Potency [1] | Potency [2] | Potency [3] | Potency [4] | Potency [9] | outcome [5] | outcome [6] | Potency [7] | outcome [8]

Cc1ccc2ccccc2c1[N+](=O)[O-]
inactive: Potency [10] | Potency [2] | Potency [4] | Potency [9] | outcome [5] | outcome [6] | Potency [7] | outcome [8]

CC(C)CC(C)(C)C
inactive: Potency [1] | Potency [2] | Potency [3] | Potency [4] | Potency [9] | outcome [5] | outcome [6] | Potency [7] | outcome [8]

CC(=O)c1ccc(Cl)c(Cl)c1Cl
inactive: Potency [1] | Potency [2] | Potency [3] | Potency [4] | outcome [5] | outcome [6] | Potency [7] | outcome [8]

O=C(O)c1ccc(O)c(O)c1
inactive: Potency [1] | Potency [2] | Potency [3] | Potency [4] | outcome [5] | outcome [6] | Potency [7] | outcome [8]

CC(C(=O)O)c1ccc2c(c1)Cc1cccnc1O2 (centres undefined)
inactive: Potency [1] | Potency [2] | Potency [3] | Potency [4] | Potency [9] | outcome [5] | outcome [6] | Potency [7] | outcome [8]

CCCCCCCCNC
inactive: Potency [1] | Potency [2] | Potency [3] | Potency [4] | Potency [9] | outcome [5] | outcome [6] | Potency [7] | outcome [8]

C[C@@H](O)[C@H]1C(=O)N2C(C(=O)O)=C(S[C@@H]3CN[C@H](CNS(N)(=O)=O)C3)[C@H](C)[C@H]12
inactive: Potency [1] | Potency [2] | Potency [3] | Potency [4] | Potency [9] | outcome [5] | outcome [6] | Potency [7] | outcome [8]

OCCOc1cccc(OCCO)c1
inactive: Potency [1] | Potency [2] | Potency [3] | Potency [4] | Potency [9] | outcome [5] | outcome [6] | Potency [7] | outcome [8]

Oc1ccc(Oc2ccccc2)cc1
inactive: Potency [1] | Potency [2] | Potency [3] | Potency [4] | outcome [5] | outcome [6] | Potency [7] | outcome [8]
active: Potency [9] 20.6 µM

O=Cc1ccc(Cl)c([N+](=O)[O-])c1
inactive: Potency [1] | Potency [2] | Potency [3] | Potency [4] | outcome [5] | outcome [6] | Potency [7] | outcome [8]

CC(C)(Cc1c[nH]c2ccccc12)NCC(O)COc1ccccc1C#N (centres undefined)
inactive: Potency [1] | Potency [2] | Potency [3] | Potency [4] | outcome [5] | outcome [6] | Potency [7] | outcome [8]

CC(=O)CC/C=C(\C)CC/C=C(\C)CC/C=C(\C)CCC=C(C)C
inactive: Potency [1] | Potency [2] | Potency [3] | Potency [4] | Potency [9] | outcome [5] | outcome [6] | Potency [7] | outcome [8]

FC(F)(Cl)C(F)(Cl)Cl
inactive: Potency [1] | Potency [2] | Potency [3] | Potency [4] | Potency [9] | outcome [5] | outcome [6] | Potency [7] | outcome [8]

CCCC1CCOC(C)S1 (centres undefined)
inactive: Potency [1] | Potency [3] | Potency [4] | Potency [9] | outcome [5] | outcome [6] | Potency [7] | outcome [8]

O=C(O)c1ccc2c(c1)nc(C(=O)NC1CCN(C3CC3)CC1)n2Cc1cc(-c2ccc(Cl)s2)on1
inactive: Potency [1] | Potency [3] | Potency [4] | fluorescence, relative to Rose Bengal [5] 0.429% [at 18.6 µM] | fluorescence, % of fluorescein control [6] -0.0395% [at 18.6 µM] | fluorescence, % of triamterene [7] 0.0005% [at 18.6 µM] | fluorescence, % of fluorescent control [8] 0.147% [at 18.6 µM]

c1ccc(CN(Cc2ccccc2)Cc2ccccc2)cc1
active: Potency [9] 30.6 µM
inactive: Potency [1] | Potency [3] | Potency [4] | outcome [5] | outcome [6] | Potency [7] | outcome [8]

c1ccc(-c2ccc(-c3ccccc3)cc2)cc1
inactive: Potency [2] | Potency [3] | Potency [4] | fluorescence, relative to Rose Bengal [5] -0.399% [at 18.6 µM] | fluorescence, % of fluorescein control [6] -0.0708% [at 18.6 µM] | fluorescence, % of triamterene [7] -0.0124% [at 18.6 µM] | fluorescence, % of fluorescent control [8] 0.554% [at 18.6 µM]

Cc1ccc(NC=O)c(C)c1
inactive: Potency [1] | Potency [2] | Potency [3] | Potency [4] | outcome [5] | outcome [6] | Potency [7] | outcome [8]

Nc1ccc(C(=O)Oc2ccccc2)c(O)c1
inactive: Potency [2] | Potency [3] | outcome [5] | outcome [6] | Potency [7] | outcome [8]
active: Potency [1] 9.44 µM | Potency [9] 29.8 µM

C=CC(=O)NC(C)(C)C
inactive: Potency [1] | Potency [2] | Potency [3] | Potency [4] | outcome [5] | outcome [6] | Potency [7] | outcome [8]

Clc1cccc(C(c2ccc3nc[nH]c3c2)n2ccnc2)c1 (centres undefined)
inactive: Potency [1] | Potency [2] | Potency [3] | Potency [4] | outcome [5] | outcome [6] | Potency [7] | outcome [8]

CC(Cc1ccccc1)(NC(=O)CN)c1ccccc1 (centres undefined)
inactive: Potency [1] | Potency [2] | Potency [3] | Potency [4] | outcome [5] | outcome [6] | Potency [7] | outcome [8]

Nc1ccccc1Nc1ccccc1
inactive: Potency [1] | Potency [4] | outcome [5] | outcome [6] | Potency [7] | outcome [8]
